Results as given in the supplement of paper PMC6555819.

test system: VDR:RXRa (NR concentration 270 nM, RXRa partner concentration 90 nM); assay: PBM binding z-score (relative to random genomic background probes); higher = stronger binding; sequences stand for … in GC…GCGATTGACAGCGTAGAATGAAGG
Summary of the method: (§1)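 Ligand-free nuclear receptor dimers were applied to custom Agilent 4×180K protein-binding microarrays whose double-stranded probes carried direct-repeat seeds, single-nucleotide variants, half-site ablations and random human genomic background sequences in 34-nt variable regions. Incubation lasted 1 h. Binding z-scores were computed against the random background probes from regression-normalized fluorescence.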

| Sequence | PBM binding z-score |
| --- | --- |
| TTACCAAGGTGAAAGGTCGTTGAGGCACGCCTTG | 3.55 |
| CCTACTGGGCCAAGGTCTTTGATCAGTCAAAGCA | -0.509 |
| ATATGAAGGTTATCGGGTCATTCAGTTTGCGCAT | 5.41 |
| CTCGAAAGGTCGGTTGAGGTGAGTAAACGGATAA | 2.11 |
| ATCTCTAGGTAAAGTTCAGCGAAAGATCGATAGA | 1.84 |
| CGAACTAGGTCAGAACAGGACAGTTAAGGATGAT | 1.02 |
| AGTCCAAGTTCACTAGGTAACGTAAGATTCAGCT | 3.46 |
| TTACGAAGGTGAAAGGTCGTTGATGCACGCCTTG | 3.25 |
| CCTCGGAGGACAGAAGGTCAGATCTGTCCGCTTT | 0.977 |

test system: VDR homodimer (NR concentration 270 nM); assay: as above
Summary of the method: as §1

| Sequence | PBM binding z-score |
| --- | --- |
| CAAGCTAGGTCAAGAGGTCAAAGTCCGCTTCCCG | 3.64 |
| TTACCAAGGTGAAAGGTCGTTGAGGCACGCCTTG | 1.32 |
| CCTGCTAGGTCTATGGTCAGCTAAAGCAGCTCGC | -0.594 |
| AGTCATAGTTCACTAGGTAACGTAAGATTCAGCT | 0.797 |
| ACTAGTTGGTAAGCTGAGGTCACACACAATTCGG | 3.29 |
| GCTGCTAGGTCAGGTTGGTCGGCTAACGGGTACG | 0.0919 |
| CCTACTGGGCCAAGGTCTTTGATCAGTCAAAGCA | -0.659 |
| ATATGAAGGTTATCGGGTCATTCAGTTTGCGCAT | 4.06 |
| GCTGCTAGGTCAGGTTGGTCTGCTAACGGGTACG | 0.554 |
| CTCGAAAGGTCGGTTGAGGTGAGTAAACGGATAA | 0.238 |
| CGTCGGAGGACAGAAGGTCAGAGCTGTCCGCTTT | 0.136 |
| AGTCAAAGTTCACGAGGTAACGTAAGATTCAGCT | 3.84 |
| ATATGTAGCTTAAGGGTCATTCAGGTTGGTTCGC | 4.07 |
| CCGACTGGGCCATTCAGAGGTCATTGATCATATG | 3.2 |
| ATCTCTAGGTAAAGTTCAGCGAAAGATCGATAGA | 1.66 |
| CGTCCAAGGTCAGCAGGTCACTGAAAGCGACGTG | 1.88 |
| TAGCCTAGGTCAGATCGGGGCAGTATACGCTATA | 0.0728 |
| CGTCCAAGGTCAACAGGTCAGTGAAAGCGACGTG | 2.51 |
| CGTCAAAGTTCAACTAAGTTAACGTAAAGCACGC | 3.74 |
| TCTAGGAGGACACGAAGGTCAGAGCTTTCCAGAG | 0.851 |

| Sequence | PBM binding z-score |
| --- | --- |
| AGTCAAAGTTCACGACGAGGTAACGTAAAGCACG | 3.96 |
| CAAACTAGGTCACGAAAGGTCAACGTCGAATGAC | 3.47 |
| AGTCAAATTTCACTAGGTAACGTAAGATTCAGCT | 0.31 |
| CGAACTAGGTCAGAACAGGACAGTTAAGGATGAT | 0.142 |
| GATACAGAGTCAGCTAGAGGCCAGAGTATGGAAA | -0.0123 |
| CCCCGGAGGACAGAAGGTCAGAGCTGTCCGCTTT | 0.277 |
| AGTCCAAGTTCACTAGGTAACGTAAGATTCAGCT | 4.4 |
| CGTCAAAGCTCAACTAAGGTAACGTAAAGCACGC | -0.205 |
| TTACGAAGGTGAAAGGTCGTTGATGCACGCCTTG | 1.25 |
| CATACAGGGTCCGCTAGGCCAGAGTAGGGACGGC | -0.213 |
| CCTACTGGGCCATTCAGAGGTCATTGATCATATG | 3.37 |
| ATCGAATGGTCGAAGGTGAGTATACCCACCCGAA | -0.194 |
| TAGCCTAGGACATGCGGGCCAGTATAGTGTCGGC | -1.08 |
| GCTGCTAGGTCAGGATGGTCAGCTAACGGGTACG | 0.124 |
| CCTCGGAGGACAGAAGGTCAGATCTGTCCGCTTT | 0.21 |
| ATCTCTAGGTAAAGTTCATTGAAAGATCGATAGA | 4.56 |
| CAGCCTAGGTGAGGGCCAGTATAGGAGGAACGTT | -0.734 |
| GCTGCTAGGTCAGGTTGGTCAACTAACGGGTACG | 0.97 |
| CGTCGGAGGACAACAGGAGGTCAGAGCTGCCAGA | 1.79 |
